Measurements from the supplement of paper PMC10077471.
In all, about 1,900 compounds were measured (“excess over highest single agent (ExcessHSA) synergy score, 6x6 matrix”: median about -83, lowest 2% from about -370 on). For the sample, the lowest values were picked, then their nearest neighbours and some compounds at random.

tested on: NCI-H446; test: excess over highest single agent (ExcessHSA) synergy score, 6x6 matrix; higher = less synergy (more negative = stronger synergy); settings: 72 h; CellTiter-Glo viability

| Structure (SMILES) | excess over highest single agent |
| --- | --- |
| Cc1cnc(CNC(=O)c2c(=O)c3ccc(N4CCCN(C)CC4)nc3n3c2sc2ccccc23)cn1 + Cc1sc2c(c1C)C(c1ccc(Cl)cc1)=N[C@@H](CC(=O)OC(C)(C)C)c1nnc(C)n1-2 [NCGC00250412-19] | -259 |
| COc1c(C)cnc(Cn2cnc3c(Cl)nc(N)nc32)c1C + Cc1sc2c(c1C)C(c1ccc(Cl)cc1)=N[C@@H](CC(=O)OC(C)(C)C)c1nnc(C)n1-2 [NCGC00250412-19] | -371 |
| OC[C@@H](O)[C@@H](O)[C@@H](O)CO + Cc1sc2c(c1C)C(c1ccc(Cl)cc1)=N[C@@H](CC(=O)OC(C)(C)C)c1nnc(C)n1-2 [NCGC00250412-19] | -189 |
| Cc1cc(Nc2nc(N[C@@H](C)c3ncc(F)cn3)ncc2Cl)[nH]n1 + Cc1sc2c(c1C)C(c1ccc(Cl)cc1)=N[C@@H](CC(=O)OC(C)(C)C)c1nnc(C)n1-2 [NCGC00250412-19] | -46 |
| CN1c2cc(O)c(N=NC(N)=O)cc2CC1S(=O)(=O)O (configuration not stated) + Cc1sc2c(c1C)C(c1ccc(Cl)cc1)=N[C@@H](CC(=O)OC(C)(C)C)c1nnc(C)n1-2 [NCGC00250412-19] | -280 |
| C=CCON=C(C[C@H]1O[C@@H]2O[C@]3(C)CC[C@@H]4[C@H](C)CC[C@@H]([C@H]1C)[C@@]24OO3)[C@H]1O[C@@H]2O[C@]3(C)CC[C@H]4[C@H](C)CC[C@@H]([C@@H]1C)[C@@]24OO3 + Cc1sc2c(c1C)C(c1ccc(Cl)cc1)=N[C@@H](CC(=O)OC(C)(C)C)c1nnc(C)n1-2 [NCGC00250412-19] | -427 |
| COc1nccc(-c2c(-c3ccc(F)cc3)ncn2C2CCNCC2)n1 + Cc1sc2c(c1C)C(c1ccc(Cl)cc1)=N[C@@H](CC(=O)OC(C)(C)C)c1nnc(C)n1-2 [NCGC00250412-19] | -55.9 |
| COc1ccc2[nH]c([S+]([O-])Cc3ncc(C)c(OC)c3C)nc2c1 (configuration not stated) + Cc1sc2c(c1C)C(c1ccc(Cl)cc1)=N[C@@H](CC(=O)OC(C)(C)C)c1nnc(C)n1-2 [NCGC00250412-19] | 45.9 |
| CC(C)(N)C(=O)N[C@H](COCc1ccccc1)C(=O)N1CCC2(CC1)CN(S(C)(=O)=O)c1ccccc12 + Cc1sc2c(c1C)C(c1ccc(Cl)cc1)=N[C@@H](CC(=O)OC(C)(C)C)c1nnc(C)n1-2 [NCGC00250412-19] | -36 |
| CCOC(=O)C1=C(O)C(=O)N(Cc2ccccc2)C1 + Cc1sc2c(c1C)C(c1ccc(Cl)cc1)=N[C@@H](CC(=O)OC(C)(C)C)c1nnc(C)n1-2 [NCGC00250412-19] | -90.7 |
| C[C@H]1[C@@H](O)O[C@@H]2O[C@@]3(C)CC[C@H]4[C@H](C)CC[C@@H]1[C@@]24OO3 + Cc1sc2c(c1C)C(c1ccc(Cl)cc1)=N[C@@H](CC(=O)OC(C)(C)C)c1nnc(C)n1-2 [NCGC00250412-19] | -199 |
| CN[C@@H]1C[C@H]2O[C@@](C)([C@@H]1OC)n1c3ccccc3c3c4c(c5c6ccccc6n2c5c31)C(=O)N[C@H]4O + Cc1sc2c(c1C)C(c1ccc(Cl)cc1)=N[C@@H](CC(=O)OC(C)(C)C)c1nnc(C)n1-2 [NCGC00250412-19] | -378 |
| O=C(O)c1ccc(Nc2ncc3c(n2)-c2ccc(Cl)cc2C(c2c(F)cccc2F)=NC3)cc1 + Cc1sc2c(c1C)C(c1ccc(Cl)cc1)=N[C@@H](CC(=O)OC(C)(C)C)c1nnc(C)n1-2 [NCGC00250412-19] | -157 |
| O=C(O)C(=O)Nc1cccc(-c2nnn[nH]2)c1 + Cc1sc2c(c1C)C(c1ccc(Cl)cc1)=N[C@@H](CC(=O)OC(C)(C)C)c1nnc(C)n1-2 [NCGC00250412-19] | 42.8 |
| Cc1ccc(NC(=O)c2ccc(CN3CCN(C)CC3)cc2)cc1Nc1nccc(-c2cccnc2)n1 + Cc1sc2c(c1C)C(c1ccc(Cl)cc1)=N[C@@H](CC(=O)OC(C)(C)C)c1nnc(C)n1-2 [NCGC00250412-19] | -176 |
| CC(C)Oc1cc(Nc2nc(N[C@@H](C)c3ccc(F)cn3)ncc2Cl)n[nH]1 + Cc1sc2c(c1C)C(c1ccc(Cl)cc1)=N[C@@H](CC(=O)OC(C)(C)C)c1nnc(C)n1-2 [NCGC00250412-19] | -396 |
| COc1ccc2cc(-c3nc(-c4ccc([S+](C)[O-])cc4)[nH]c3-c3ccncc3)ccc2c1 (configuration not stated) + Cc1sc2c(c1C)C(c1ccc(Cl)cc1)=N[C@@H](CC(=O)OC(C)(C)C)c1nnc(C)n1-2 [NCGC00250412-19] | -100 |
| CCN(CC)CCOc1ccc(Nc2ncc3cc(-c4c(Cl)cccc4Cl)c(=O)n(C)c3n2)cc1 + Cc1sc2c(c1C)C(c1ccc(Cl)cc1)=N[C@@H](CC(=O)OC(C)(C)C)c1nnc(C)n1-2 [NCGC00250412-19] | -126 |
| N#Cc1c(N(CC(=O)O)CC(=O)O)sc(C(=O)O)c1CC(=O)O + Cc1sc2c(c1C)C(c1ccc(Cl)cc1)=N[C@@H](CC(=O)OC(C)(C)C)c1nnc(C)n1-2 [NCGC00250412-19] | -47.5 |

| Structure (SMILES) | excess over highest single agent |
| --- | --- |
| CCn1c(C(=O)N(C2CC2)C2CC2)cc2c3c(ncn3C)c(Nc3cc(C)n(C)n3)nc21 + Cc1sc2c(c1C)C(c1ccc(Cl)cc1)=N[C@@H](CC(=O)OC(C)(C)C)c1nnc(C)n1-2 [NCGC00250412-19] | 76.1 |
| COc1cc(Oc2ccnc3cc(OC)c(OC)cc23)ccc1NC(=O)NC(C)c1nccs1 (configuration not stated) + Cc1sc2c(c1C)C(c1ccc(Cl)cc1)=N[C@@H](CC(=O)OC(C)(C)C)c1nnc(C)n1-2 [NCGC00250412-19] | -83.5 |
| O=C(NCc1ccccc1)[C@H](Cc1ccccc1)NC(=O)[C@H]1O[C@@H]1C(=O)NCCc1ccc(O)cc1 + Cc1sc2c(c1C)C(c1ccc(Cl)cc1)=N[C@@H](CC(=O)OC(C)(C)C)c1nnc(C)n1-2 [NCGC00250412-19] | -10.6 |
| C[C@@H]1[C@@H](C(=O)C[C@H]2O[C@@H]3O[C@]4(C)CC[C@@H]5[C@H](C)CC[C@@H]([C@H]2C)[C@@]35OO4)O[C@@H]2O[C@]3(C)CC[C@H]4[C@H](C)CC[C@@H]1[C@@]24OO3 + Cc1sc2c(c1C)C(c1ccc(Cl)cc1)=N[C@@H](CC(=O)OC(C)(C)C)c1nnc(C)n1-2 [NCGC00250412-19] | -355 |
| CCc1ccc(C(=O)Nc2cc(CN3CCN(C)CC3)cc(C(F)(F)F)c2)cc1C#Cc1cnc2ccnn2c1 + Cc1sc2c(c1C)C(c1ccc(Cl)cc1)=N[C@@H](CC(=O)OC(C)(C)C)c1nnc(C)n1-2 [NCGC00250412-19] | -7.02 |
| Cn1cnc(=N)c2[nH]cnc21 + Cc1sc2c(c1C)C(c1ccc(Cl)cc1)=N[C@@H](CC(=O)OC(C)(C)C)c1nnc(C)n1-2 [NCGC00250412-19] | -164 |
| COc1cccc2c1[C@]13CCN(CC4CC4)[C@H](C2)[C@]1(OC)CCC(=O)C3 + Cc1sc2c(c1C)C(c1ccc(Cl)cc1)=N[C@@H](CC(=O)OC(C)(C)C)c1nnc(C)n1-2 [NCGC00250412-19] | -55 |
| Cc1ccccn1.N.[Cl-].[Cl-].[Pt+2] + Cc1sc2c(c1C)C(c1ccc(Cl)cc1)=N[C@@H](CC(=O)OC(C)(C)C)c1nnc(C)n1-2 [NCGC00250412-19] | 123 |
| OC[C@H]1OC(O)C[C@@H](O)[C@@H]1O (some centres not stated) + Cc1sc2c(c1C)C(c1ccc(Cl)cc1)=N[C@@H](CC(=O)OC(C)(C)C)c1nnc(C)n1-2 [NCGC00250412-19] | -201 |
| Cc1cc(Nc2nc(N[C@@H](C)c3ccc(F)cc3)c(C#N)cc2F)n[nH]1 + Cc1sc2c(c1C)C(c1ccc(Cl)cc1)=N[C@@H](CC(=O)OC(C)(C)C)c1nnc(C)n1-2 [NCGC00250412-19] | -209 |
| CO[C@@H]1[C@H](N(C)C(=O)c2ccccc2)C[C@H]2O[C@]1(C)n1c3ccccc3c3c4c(c5c6ccccc6n2c5c31)C(=O)NC4 + Cc1sc2c(c1C)C(c1ccc(Cl)cc1)=N[C@@H](CC(=O)OC(C)(C)C)c1nnc(C)n1-2 [NCGC00250412-19] | -207 |
| N#C/C(=C(/N)Sc1ccc(N)cc1)c1ccccc1C(F)(F)F + Cc1sc2c(c1C)C(c1ccc(Cl)cc1)=N[C@@H](CC(=O)OC(C)(C)C)c1nnc(C)n1-2 [NCGC00250412-19] | -146 |
| CO[C@@H]1[C@H](N(C)C(=O)c2ccccc2)C[C@H]2O[C@]1(C)n1c3ccccc3c3c4c(c5c6ccccc6n2c5c31)C(=O)NC4=O + Cc1sc2c(c1C)C(c1ccc(Cl)cc1)=N[C@@H](CC(=O)OC(C)(C)C)c1nnc(C)n1-2 [NCGC00250412-19] | -113 |
| CC(C)(O)CCc1ccc(OCc2cc(-c3cccc(OC(F)F)c3)c3ncccc3c2)cc1 + Cc1sc2c(c1C)C(c1ccc(Cl)cc1)=N[C@@H](CC(=O)OC(C)(C)C)c1nnc(C)n1-2 [NCGC00250412-19] | 48.5 |
| CC(C)CC(=O)Nc1n[nH]c2c1CN(C(=O)C1CCN(C)CC1)C2(C)C + Cc1sc2c(c1C)C(c1ccc(Cl)cc1)=N[C@@H](CC(=O)OC(C)(C)C)c1nnc(C)n1-2 [NCGC00250412-19] | -619 |
| C#CCN(C)CC1=Cc2ccccc2Oc2ccccc21 + Cc1sc2c(c1C)C(c1ccc(Cl)cc1)=N[C@@H](CC(=O)OC(C)(C)C)c1nnc(C)n1-2 [NCGC00250412-19] | -204 |
| CCN1CCN(C(=O)Cc2ccc(Nc3ncc(F)c(Nc4ccc(C(=O)Nc5ccccc5Cl)cc4)n3)cc2)CC1 + Cc1sc2c(c1C)C(c1ccc(Cl)cc1)=N[C@@H](CC(=O)OC(C)(C)C)c1nnc(C)n1-2 [NCGC00250412-19] | -388 |
| CNC(=O)c1ccc(-c2cnc3ncc(Cc4ccc5ncccc5c4)n3n2)cc1F + Cc1sc2c(c1C)C(c1ccc(Cl)cc1)=N[C@@H](CC(=O)OC(C)(C)C)c1nnc(C)n1-2 [NCGC00250412-19] | 48.7 |
